# Measurements from the supplement of paper PMC8728848.
# Only a selection was taken, and the strongest signals are over-represented in it overall.
# Tests used:
# Assay in all cases: glycan array binding signal (z-score within array); higher = stronger binding
# Conditions in all cases: glycan notation: IUPAC condensed, linker removed
# [1] = target: Fuc(a1-2)Gal(b1-3)GalNAc(a1-3)[Fuc(a1-2)]Gal(b1-4)GlcNAc
# Method in brief: (§1)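 Negative Z-scores can be read as non-binding. The Z-score is calculated within each array and then averaged across arrays of one protein sequence at different concentrations or buffers and across linkers. Arrays, 3228 in all, were curated from the Consortium for Functional Glycomics database and kept only where the protein sequence was available.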
# [2] = target: Fuc(a1-2)Gal(b1-3)GlcNAc(b1-2)Man(a1-3)[Fuc(a1-2)Gal(b1-3)GlcNAc(b1-2)Man(a1-6)]Man(b1-4)GlcNAc(b1-4)GlcNAc
# Method in brief: as §1
# [3] = target: Fuc(a1-2)Gal(b1-4)GlcNAc(b1-2)Man(a1-3)[Fuc(a1-2)Gal(b1-4)GlcNAc(b1-2)Man(a1-6)]Man(b1-4)GlcNAc(b1-4)GlcNAc
# Method in brief: as §1
# [4] = target: Fuc(a1-2)Gal(b1-4)GlcNAc(b1-3)Gal(b1-4)GlcNAc(b1-3)Gal(b1-4)GlcNAc
# Method in brief: as §1
# [5] = target: Fuc(a1-2)Gal6S(b1-3)GlcNAc6S
# Method in brief: as §1
# [6] = target: Gal(a1-3)Gal(b1-4)[Fuc(a1-3)]GlcNAc(b1-2)Man(a1-3)[Gal(a1-3)Gal(b1-4)[Fuc(a1-3)]GlcNAc(b1-2)Man(a1-6)]Man(b1-4)GlcNAc(b1-4)GlcNAc
# Method in brief: as §1
# Gal(a1-4)Gal(b1-4)Glc = target: Gal(a1-4)Gal(b1-4)Glc
# Method in brief: as §1
# [7] = target: Gal(a1-4)Gal(b1-4)GlcNAc(b1-2)Man(a1-3)[Gal(a1-4)Gal(b1-4)GlcNAc(b1-2)Man(a1-6)]Man(b1-4)GlcNAc(b1-4)GlcNAc
# Method in brief: as §1
# Gal(b1-3)Gal(b1-4)GlcNAc = target: Gal(b1-3)Gal(b1-4)GlcNAc
# Method in brief: as §1
# [8] = target: Gal(b1-3)GalNAc(a1-3)[Fuc(a1-2)]Gal(b1-4)Glc
# Method in brief: as §1
# Gal(b1-4)Glc6S = target: Gal(b1-4)Glc6S
# Method in brief: as §1
# [9] = target: Gal(b1-4)GlcNAc(b1-2)Man(a1-3)[Gal(b1-4)GlcNAc(b1-2)Man(a1-6)]Man(b1-4)GlcNAc(b1-4)GlcNAc
# Method in brief: as §1
# [10] = target: Gal(b1-4)GlcNAc(b1-2)[Gal(b1-4)GlcNAc(b1-4)]Man(a1-3)[Gal(b1-4)GlcNAc(b1-2)Man(a1-6)]Man(b1-4)GlcNAc(b1-4)GlcNAc
# Method in brief: as §1
# [11] = target: Gal(b1-4)GlcNAc(b1-2)[Gal(b1-4)GlcNAc(b1-6)]Man(a1-6)[GlcNAc(b1-4)][Gal(b1-4)GlcNAc(b1-2)[Gal(b1-4)GlcNAc(b1-4)]Man(a1-3)]Man(b1-4)GlcNAc(b1-4)[Fuc(a1-6)]GlcNAc
# Method in brief: as §1
# [12] = target: Gal(b1-4)GlcNAc(b1-3)Gal(b1-4)GlcNAc(b1-3)Gal(b1-4)GlcNAc(b1-2)Man(a1-3)[Gal(b1-4)GlcNAc(b1-3)Gal(b1-4)GlcNAc(b1-3)Gal(b1-4)GlcNAc(b1-2)Man(a1-6)]Man(b1-4)GlcNAc(b1-4)[Fuc(a1-6)]GlcNAc
# Method in brief: as §1
# [13] = target: Gal(b1-4)GlcNAc(b1-3)Gal(b1-4)GlcNAc(b1-3)Gal(b1-4)GlcNAc(b1-2)[Gal(b1-4)GlcNAc(b1-3)Gal(b1-4)GlcNAc(b1-3)Gal(b1-4)GlcNAc(b1-6)]Man(a1-6)[Gal(b1-4)GlcNAc(b1-3)Gal(b1-4)GlcNAc(b1-3)Gal(b1-4)GlcNAc(b1-2)Man(a1-3)]Man(b1-4)GlcNAc(b1-4)[Fuc(a1-6)]GlcNAc
# Method in brief: as §1
# [14] = target: Gal(b1-4)GlcNAc(b1-3)Gal(b1-4)GlcNAc(b1-3)Gal(b1-4)GlcNAc(b1-3)Gal(b1-4)GlcNAc(b1-3)Gal(b1-4)GlcNAc(b1-2)[Gal(b1-4)GlcNAc(b1-3)Gal(b1-4)GlcNAc(b1-3)Gal(b1-4)GlcNAc(b1-3)Gal(b1-4)GlcNAc(b1-3)Gal(b1-4)GlcNAc(b1-6)]Man(a1-6)[Gal(b1-4)GlcNAc(b1-3)Gal(b1-4)GlcNAc(b1-3)Gal(b1-4)GlcNAc(b1-3)Gal(b1-4)GlcNAc(b1-3)Gal(b1-4)GlcNAc(b1-2)Man(a1-3)]Man(b1-4)GlcNAc(b1-4)[Fuc(a1-6)]GlcNAc
# Method in brief: as §1
# [15] = target: Gal(b1-4)GlcNAc(b1-3)Gal(b1-4)GlcNAc(b1-6)[Gal(b1-3)]GalNAc
# Method in brief: as §1
# [16] = target: Gal(b1-4)GlcNAc(b1-3)Gal(b1-4)[Fuc(a1-3)]GlcNAc(b1-3)Gal(b1-4)[Fuc(a1-3)]GlcNAc
# Method in brief: as §1
# [17] = target: Gal(b1-4)GlcNAc(b1-3)GalNAc
# Method in brief: as §1
# Gal3S(b1-3)GalNAc = target: Gal3S(b1-3)GalNAc
# Method in brief: as §1
# [18] = target: Gal3S(b1-3)[Fuc(a1-4)]GlcNAc
# Method in brief: as §1
# [19] = target: Gal3S(b1-4)[Fuc(a1-3)]Glc6S
# Method in brief: as §1
# Gal3S4S(b1-4)GlcNAc = target: Gal3S4S(b1-4)GlcNAc
# Method in brief: as §1
# Glc(b1-6)Glc = target: Glc(b1-6)Glc
# Method in brief: as §1
# [20] = target: GlcNAc(a1-4)Gal(b1-4)GlcNAc(b1-3)Gal(b1-4)Glc
# Method in brief: as §1
# GlcNAc(b1-3)Gal = target: GlcNAc(b1-3)Gal
# Method in brief: as §1
# [21] = target: GlcNAc(b1-3)[GlcNAc(b1-4)][GlcNAc(b1-6)]GlcNAc
# Method in brief: as §1
# [22] = target: Man(a1-3)[Man(a1-6)]Man(a1-6)[Man(a1-3)]Man(b1-4)GlcNAc(b1-4)GlcNAc
# Method in brief: as §1
# [23] = target: Neu5Ac(a2-3)Gal(b1-3)GlcNAc(b1-2)Man
# Method in brief: as §1
binder,measurement,setting,value
"GroEL (Clostridium difficile), Q18CT5 (protein) MAKEIKFSEETRRALEAGVNKLADTVKVTLGPKGRNVILDKKFGSPLITNDGVTIAKEIELEDRFENMGAQLVKEVATKTNDVAGDGTTTATVLAQAIIREGLKNVTAGANPILLRKGIQKAVTVAVEELKNQSRIVETQEAISQVASISAGDEEVGKLIAEAMEIVGKDGVITVEESQTMNTELDAVEGMQFDRGFVSAYMVTDVDKMEAVLNDPYILITDKKISNIQELLPVLEQIVQQGKKLLIIAEDVEGEALSTLVVNKLRGTFDVVAVKAPGFGDRRKEMLQDIAILTGAQVISEELGYDLKEADLSMLGRASSVKVTKESTTIVDGSGDKKAIEDRVTQIKHQVEQTTSDFDREKLMERLAKLAGGVAVVKVGAATEVELKERKLRIEDALNATRAAVEEGIVAGGGTAFVSVIPAIGTLIESLEGEVKLGAQIVKKALEEPLRQIAINAGLEGAVIVQNVVNSEAETGFDALNEKYVNMIEAGIVDPTKVSRSALQNAASIASTFLTTEAAVADLPEKEDAGMPGMGGGMPGMM",glycan array binding signal (z-score),[1],-0.541
same,glycan array binding signal (z-score),[2],3.73
same,glycan array binding signal (z-score),[3],2.28
same,glycan array binding signal (z-score),[4],0.143
same,glycan array binding signal (z-score),[5],-0.399
same,glycan array binding signal (z-score),[6],-0.924
same,glycan array binding signal (z-score),Gal(a1-4)Gal(b1-4)Glc,2.58
same,glycan array binding signal (z-score),[7],0.083
same,glycan array binding signal (z-score),Gal(b1-3)Gal(b1-4)GlcNAc,-0.843
same,glycan array binding signal (z-score),[8],3.31
same,glycan array binding signal (z-score),Gal(b1-4)Glc6S,0.425
same,glycan array binding signal (z-score),[9],0.454
same,glycan array binding signal (z-score),[10],2.79
same,glycan array binding signal (z-score),[11],-1
same,glycan array binding signal (z-score),[12],0.085
same,glycan array binding signal (z-score),[13],3.44
same,glycan array binding signal (z-score),[14],1.02
same,glycan array binding signal (z-score),[15],2.77
same,glycan array binding signal (z-score),[16],-1.13
same,glycan array binding signal (z-score),[17],-0.517
same,glycan array binding signal (z-score),Gal3S(b1-3)GalNAc,2.59
same,glycan array binding signal (z-score),[18],-0.243
same,glycan array binding signal (z-score),[19],3.51
same,glycan array binding signal (z-score),Gal3S4S(b1-4)GlcNAc,-0.674
same,glycan array binding signal (z-score),Glc(b1-6)Glc,3.22
same,glycan array binding signal (z-score),[20],0.659
same,glycan array binding signal (z-score),GlcNAc(b1-3)Gal,0.995
same,glycan array binding signal (z-score),[21],-0.786
same,glycan array binding signal (z-score),[22],3.99
same,glycan array binding signal (z-score),[23],-0.056
